Source: PubChem (The Scripps Research Institute Molecular Screening Center)
TEAD-YAP inh: TEAD-YAP interaction inhibition | HEK-TIYL cells, TEAD-Gal4/YAP UAS-luciferase luminescence | inhibition, % at 9.12 µM | hit rate 1.4% among 640,000 | AID 1259422; in the data active = inhibition above about 32%;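 note: 0% = median of test compound wells and 100% = reference inhibitor wells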
MITF primary: blocks human microphthalmia-associated transcription factor. O75030. AlphaScreen MITF homodimerization, bead proximity signal. inhibition, % at 2.6 µM. hit rate 0.91% among 650,000; in the data active = inhibition above about 50%;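 note: 0% = vehicle wells with protein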
FBW7 act: activators of human E3 ligase FBW7; AlphaScreen FBW7–phospho-cyclin E peptide binding, activator screen; AID 1259310; normalized activity (activation), % at 26.1 µM; hit rate 0.13% among 650,000; in the data active = normalized activity above about 1.9%;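 note: purified mutant Fbw7 with reduced substrate affinity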
GPR151 ag: human GPR151 activation | PathHunter beta-arrestin GPR151 cells, luminescence | activation, % at 11.2 µM | hit rate 1% among 650,000 | AID 1508602; in the data active = activation above about 4.9%;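 note: 0% = median of compound wells and 100% = cells with positive control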
Target sequence (Q8TDV0 whole entry, looked up): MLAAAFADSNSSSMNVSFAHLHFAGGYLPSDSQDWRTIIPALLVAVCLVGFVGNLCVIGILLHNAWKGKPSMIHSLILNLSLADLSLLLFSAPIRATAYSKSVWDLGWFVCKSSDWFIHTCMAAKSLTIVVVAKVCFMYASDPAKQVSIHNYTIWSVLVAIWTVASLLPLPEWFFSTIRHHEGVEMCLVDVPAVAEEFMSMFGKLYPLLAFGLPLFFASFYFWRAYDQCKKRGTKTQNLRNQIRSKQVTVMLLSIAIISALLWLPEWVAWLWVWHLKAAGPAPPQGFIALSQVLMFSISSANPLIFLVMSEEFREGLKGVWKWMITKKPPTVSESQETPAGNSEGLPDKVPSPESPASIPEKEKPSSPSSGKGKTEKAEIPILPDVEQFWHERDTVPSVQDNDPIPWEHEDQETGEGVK
MITF confirm: confirmation of human MITF inhibitors; inhibition, % at 2.6 µM; hit rate 16% among 4,700; shares compounds with MITF primary; AID 1259372; AlphaScreen MITF homodimerization, biotin/His-MITF beads;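 active = inhibition above a cutoff derived from the DMSO control wells, cut at about 28% in these data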;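 note: 0% = MITF dimer wells with DMSO only; inhibitors lower the bead chemiluminescence by keeping MITF from dimerizing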
AlphaScreen DR: optically interferes with AlphaScreen signal in dose response; shares compounds with MITF primary; AlphaScreen optical interference counterscreen, cell-free; IC50, µM; hit rate 6% among 480; call rule not given here
AS interf ctr: counter-screen: compounds optically interfering with AlphaScreen | LysRS AlphaScreen counterscreen, signal interference, triplicate | AID 1259376 | inhibition, % at 2.6 µM | hit rate 7.6% among 4,700 | shares compounds with MITF primary;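 active = inhibition above a cutoff derived from the DMSO control wells, cut at about 30% in these data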
* = called active by the depositor; x = no result given. Shown are actives, neighbours in structure and some others; about 3.5% of the full set was active somewhere.

SMILES | TEAD-YAP inh | MITF primary | FBW7 act | GPR151 ag | MITF confirm | AS interf ctr | others
CC(C)Cn1cnc2sc3c(c2c1=O)CCC(NC(C)C)C3 (configuration not stated) | 1 | 14 | 0 | 0 | x | x
CC1=NN(c2ccc3cccc(O)c3n2)C(=O)C1 | 7 | 90* | 0 | 2 | 115* | 101*
COc1ccc(C2SCC(C(=O)O)N2C(C)=O)cc1OC (configuration not stated) | -2 | 51* | 0 | 0 | 11 | 14
Cc1ccc(C2NC(=O)NC3=C2C(=O)CC(C)(C)C3)cc1 (configuration not stated) | 10 | 2 | 0 | 2 | x | x
COC(=O)c1ccccc1NC(=O)CN(c1ccc(Cl)c(Cl)c1)S(C)(=O)=O | 5 | 15 | 0 | -1 | x | x
CCC(C)(C)c1ccc(OCCOCCn2cncn2)c(Cl)c1 | 8 | 67* | 0 | 2 | 0 | 3
N=C1S/C(=C\c2ccccc2)C(=O)N1c1ccc2c(c1)OCO2 | -3 | 6 | 0 | -1 | x | x
CCCCOc1ccc(NC(=O)CN2CCN(C(C)=O)CC2)cc1 | -4 | 66* | 0 | 3 | 14 | 15
CCN1CCN(CC(=O)Nc2ccc(N3CCCCC3)cc2)CC1 | -1 | 81* | 0 | 1 | -8 | -3
Cc1cccc(/C=N/NC(=O)c2ccc(F)cc2)n1 | -30 | 1 | 0 | 1 | x | x
CCOC(=O)CNC(=O)N1CCCC(N(C)CCc2ccccn2)C1 (configuration not stated) | -16 | -13 | 1 | -1 | x | x
O=C(COC(=O)CNC(=O)c1ccco1)Nc1cc(F)ccc1F | 0 | 9 | 0 | 1 | x | x
COc1ccc(C(=O)N2CCNC(=O)C2CC(=O)Nc2cccc(Cl)c2Cl)cc1 (configuration not stated) | -3 | 11 | 0 | 0 | x | x
CC(=O)c1cccc(N2C(=O)c3ccc(C(=O)OCC(=O)c4ccc([N+](=O)[O-])cc4)cc3C2=O)c1 | -3 | 60* | 0 | 1 | 21 | 26
CCn1c2ccccc2c2cc(CN3CCN(C(=O)c4ccc(F)cc4)CC3)ccc21 | -14 | 55* | 0 | 4 | 5 | 7
O=C1c2ccccc2C(=O)N1c1ncc(Cc2ccc(Cl)cc2)s1 | 14 | 59* | 0 | -1 | 12 | 18
CCC(=O)NCc1ccc(Cl)c(Cl)c1 | 0 | 12 | 0 | -1 | x | x
COC1(OC)N=C(N)C2(C#N)C(c3cccc(C)c3)C12C#N (configuration not stated) | 2 | 52* | 0 | 0 | 8 | -2
O=C(c1cccnc1)N1CCN(Cc2ccccc2F)CC1 | -1 | 56* | 0 | -1 | 0 | -4
COc1cc(CNCc2ccccc2C(F)(F)F)cc(OC)c1OC | -1 | 65* | 0 | 2 | -7 | 5
O=C(CSc1ccc(-c2ccccn2)nn1)Nc1ccc(F)c(F)c1 | -1 | 17 | -2 | -2 | x | x
Cc1ccc(C)c(NC(=O)CC(NCCN)C(=O)O)c1 (configuration not stated) | 5 | 81* | 0 | 0 | 36* | 58*
CCOC(=O)c1c(C)[nH]c(C(=O)C(C)Nc2ccccc2OCC)c1C (configuration not stated) | -3 | 5 | 0 | 0 | x | x
O=C(C(c1ccccc1)N1Cc2ccccc2C1=O)N1CCc2ccccc21 (configuration not stated) | -1 | 10 | 0 | 1 | x | x
Cc1ccc(C(=O)Nc2c3c(nn2-c2ccccc2C)CSC3)cc1 | 2 | 71* | 0 | 1 | 11 | 16
SMILES | TEAD-YAP inh | MITF primary | FBW7 act | GPR151 ag | MITF confirm | AS interf ctr | others
Cc1ccc2occ(/C=C/C(=O)c3ccc(O)cc3)c(=O)c2c1 | -11 | -10 | 0 | 3 | x | x
Cc1cc(C(=O)N/N=C/c2cc([N+](=O)[O-])cc(Br)c2O)n[nH]1 | -10 | 23 | -2 | -1 | x | x
CCCCNCCOCCOc1cc(C)ccc1Cl | 0 | 54* | 0 | -1 | 11 | 8
Cc1[nH]c2ccccc2c1C1=CCN(S(=O)(=O)Cc2ccccc2)CC1 | 7 | -4 | 0 | 1 | x | x
COc1ccccc1CNC(=O)c1sc2ncn(CC(=O)Nc3ccc(C)c(Cl)c3)c(=O)c2c1C | -6 | -15 | 0 | 1 | x | x
O=[N+]([O-])c1cc([N+](=O)[O-])c2cc[nH]c2c1 | -2 | 69* | 0 | 0 | 0 | 4
CN(C)CCCN1C(=O)C(=O)/C(=C(\O)c2ccccc2)C1c1ccco1 (configuration not stated) | -1 | 75* | 0 | 0 | -4 | -12
CCc1ccc(NC2=C(Cl)C(=O)N(c3ccccc3OC)C2=O)cc1 | 21 | 25 | 0 | 3 | x | x
CC(C)c1ccc(NC(=O)c2ccc(N(C)C)cc2)cc1 | -46 | 6 | 1 | 0 | x | x
Cc1ccccc1C(=O)Nc1ccc2c(c1)C(=O)NCCO2 | -4 | 51* | 0 | 0 | -5 | -5
CCc1ccc(CN2CCN(C(=O)CC(C)C)CC2)cc1 | 5 | 58* | 0 | 0 | 1 | 9
O=c1[nH]cc(N=Cc2ccc([N+](=O)[O-])o2)c(=O)[nH]1 | -7 | 85* | -1 | -1 | 64* | -20 | AlphaScreen DR=>6.5
O=C1OC(c2cc(C3=N/C(=C\c4ccccc4)C(=O)O3)cc(C3=N/C(=C/c4ccccc4)C(=O)O3)c2)=N/C1=C\c1ccccc1 | 9 | 58* | 0 | 0 | 30* | 5
O=C(O)c1cc(S(=O)(=O)Nc2ccc(-n3cnnn3)cc2)ccc1O | -1 | 53* | 0 | 0 | 41* | 14 | AlphaScreen DR=>7.2
Cc1cc(C)cc(C(=O)OCC(=O)N2CCCC2)c1 | -9 | 3 | 0 | 0 | x | x
CN(C)CCCN(CCCN(C)C)Cc1ccc(F)cc1 | 3 | 64* | 0 | 1 | -10 | 10
Cc1cccc(-c2cc3nc(C)cc(N4CCC5(CC4)OCCO5)n3n2)c1 | -6 | 9 | 0 | 0 | x | x
Cc1ccc2[nH]c(=O)c(CN(Cc3nnnn3Cc3ccccc3)CC3CCCO3)cc2c1 (configuration not stated) | 4 | -1 | 0 | 0 | x | x
COc1cccc(CN2CCN(S(=O)(=O)Cc3ccccc3)CC2)c1 | 1 | 68* | 0 | 0 | 4 | 14
Cc1ccc2c(c1)-c1c(cnn1CC(=O)NCCCN1CCN(C)CC1)CO2 | -5 | -7 | 0 | 1 | x | x
O=C(CNCCN1CCOCC1)Nc1ccc(N2CCCCC2)cc1 | 1 | 93* | 0 | 0 | -16 | -5
CCC(=O)N=c1sc2ccccc2n1CC(=O)OC | 5 | 9 | 0 | 1 | x | x
O=c1[nH]cnc2nc(-c3ccco3)c(-c3ccco3)nc12 | 0 | 87* | -1 | 0 | 60* | 5 | AlphaScreen DR=>7.6
COc1ccc(S(=O)(=O)NCC(=O)NNC(=O)CC23CC4CC(CC(C4)C2)C3)cc1 | 3 | 9 | 1 | 1 | x | x
COc1cccc(OC)c1C(=O)N1CCN(Cc2ccncc2)CC1 | 2 | 75* | 0 | 1 | -12 | -5
